# PubChem BioAssay AID2314 (National Center for Advancing Translational Sciences (NCATS), 2010)
# “And” between values parts separate entries of the source, which are not always exact repeats. Equal values may be shown once. Out of some 300,000 compounds screened, about 37,000 (12%) were called active. Rule as the data show it: active = max response mostly above about 13% (no sharp cut-off); inactive = mostly below about 14%. This excerpt belongs to a sample that is enriched for actives.
# Experiment: Cycloheximide Counterscreen for Small Molecule Inhibitors of Shiga Toxin; also: read at 38.3 µM for the half of the compounds with a filed dose; 0% is about no effect
# Conditions: cell reporter, cycloheximide protein synthesis inhibition counterscreen; active compounds read high
row,Compound,max response
1,COc1ccc(C(=O)N2CCCCC2C(=O)Nc2ccc(-n3nc(C)cc3C)cc2)o1 (stereo not drawn),-1.42% (inactive)
2,CC(NC(=O)C1CCCN(S(=O)(=O)c2ccc(-n3cnnn3)cc2)C1)c1ccc(F)cc1 (stereo not drawn),1.89% (inactive)
3,Brc1cccc(-c2nnc3n2CCC3)c1,-1.45% (inactive)
4,CC(C)C[C@H]1CN=C(Nc2ccccc2)N1CC1CCCCC1,-4.32% (inactive)
5,CC(C)CNS(=O)(=O)c1ccc(OCC(=O)Nc2ccc3c(c2)OCO3)c(Cl)c1,5.31% (inactive)
6,COc1ccc(OC)c(NC(=O)CSc2nc(-c3ccccc3)cc(=O)[nH]2)c1,-6.47% (inactive)
7,Cc1ccccc1NC(=O)c1ccc(COc2ccc3c(C)cc(=O)oc3c2)cc1,-0.998% (inactive)
8,CC1=C(C(=O)OC2CCCCC2)C(c2ccccc2F)NC(=O)N1 (stereo not drawn),13.8% (inactive)
9,COC(=O)c1ccc(OC(=O)c2nn(C)cc2Cl)c(OC)c1,8.01% (inactive)
10,CSc1ncccc1C(=O)OCc1ccc(Br)cc1,36.2% (active)
11,O=C(c1c(F)cccc1F)N1CCN(c2ncc(Br)cn2)CC1,-1.54% (inactive)
12,O=c1c(-c2ccccc2)coc2c(CN3CCOCC3)c(O)ccc12,5.61% (inactive)
13,CCCCCCSc1nsc(N)n1,23.1% (active)
14,CC(C)(C)NC(=O)CN(Cc1cccs1)C(=O)CNS(=O)(=O)c1ccccc1,15.6% (active)
15,COc1ccc(C2=NN(C(=O)c3cccnc3)C(c3ccccc3)C2)cc1 (stereo not drawn),-5.54% (inactive)
16,Nc1nc(SCC(=O)Nc2cc(C(F)(F)F)ccc2Cl)[nH]c(=O)c1NC(=O)c1ccco1,-2.16% (inactive)
17,Cc1ccc(OCCCCN2CCCCC2)c(Br)c1,10.9% (inactive)
18,CC1CCN(S(=O)(=O)c2ccc(NC(=O)C3CC(=O)N(c4ccccc4)C3)cc2)CC1 (stereo not drawn),-2.49% (inactive)
19,Cc1ccc(C)c(S(=O)(=O)Nc2cccc(-n3cnnn3)c2)c1,-4.16% (inactive)
20,CC(NC(=O)Nc1cccc([N+](=O)[O-])c1)c1ccc2c(c1)OCO2 (stereo not drawn),-0.734% (inactive)
21,COc1ccccc1CSc1nc2ccccc2[nH]1,41% (active)
22,O=C(CNC(=O)c1ccc(Br)o1)Nc1ccccc1,-2.14% (inactive)
23,CN(CCC1CCOCC1)Cc1cn[nH]c1-c1ccc(-c2ccccc2)cc1,19% (active)
24,NNc1nc2c(Cl)cccc2s1,53.2% (active)
25,CC(C)(COC(=O)Nc1ccccc1)COC(=O)Nc1ccccc1,19% (active)
26,O=C(O)C1CCN(C(=O)c2cc(F)cc3c2OCOC3)CC1,-2.01% (inactive)

row,Compound,max response
1,COc1cccc2sc(NNC(=O)c3nc4ccccc4s3)nc12,12.4% (inactive)
2,CN1C(CC(=O)Nc2ccc(Br)cc2)c2ccccc2CC1(C)C (stereo not drawn),7.55% (inactive)
3,OCCNc1nc2ccccc2[nH]1,-3.17% (inactive)
4,COc1ccc(Cn2c(=S)[nH]c3cc(C(=O)NCCCN4CCOCC4)ccc3c2=O)cc1,-1.29% (inactive)
5,CCCC1=Nc2cc(C(=O)NCCN3CCCC3)ccc2Sc2ccccc21,-5.31% (inactive)
6,Cc1c(C(=O)NC(=S)NCc2cccnc2)oc2ccccc12,6.33% (inactive)
7,CC(=O)Nc1cccc(-c2csc(Nc3cccc(C)n3)n2)c1,50.7% (active)
8,COc1ccc(CNc2ccc3c(c2)CCC3)cc1OC,28.7% (active)
9,COC(=O)CNC(=O)c1cc(-c2ccncc2)nc2ccccc12,7.25% (inactive)
10,Cc1ccc(/C=N/NC(=S)NC2CCCCC2)o1,24.4% (active)
11,CN(C(=O)CCn1c(=S)oc2ccccc21)C1CCCCC1,3.76% (inactive)
12,CNS(=O)(=O)c1cccc(C(=O)NCC2CCCCC2)c1,-3.55% (inactive)
13,N#Cc1cccc(NC(=O)COC(=O)c2ccccc2C(=O)c2ccc(Cl)c([N+](=O)[O-])c2)c1,3.74% (inactive)
14,CCCc1c(C(=O)N/N=C(\C)CCc2ccc(OC)cc2)nnn1-c1nonc1N,11% (inactive)
15,CCOC(=O)c1csc(CCNC(=O)c2oc3c(Cl)cc(C)cc3c2C)n1,29.8% (active)
16,Cc1cc(C)n(CC(O)COc2ccc(C(C)(C)C)cc2)n1 (stereo not drawn),10.5% (inactive)
17,O=C(Cc1ccccc1)Nc1cccc(C(=O)N/N=C/c2ccco2)c1,0.305% (inactive)
18,Cc1cnc(C)c(N2CCN(C(=O)C3CCC(=O)N(CCc4cccc(F)c4)C3)CC2)n1 (stereo not drawn),-0.816% (inactive)
19,NC(=O)C1(C(N)=O)OC1c1ccc(Cl)cc1Cl (stereo not drawn),-2.97% (inactive)
20,COc1ccc(C(CNCC(=O)Nc2ccccc2F)N(C)C)cc1 (stereo not drawn),-2.53% (inactive)
21,CCOC(=O)c1sc(NC(=O)CSc2n[nH]c(CC)n2)nc1C,0.587% (inactive)
22,O=C(NCCCN1CCOCC1)c1ccccc1NS(=O)(=O)c1ccc(F)cc1,16.7% (active)
23,COC(=O)c1c(NC(=O)c2ccccc2F)sc2c1C(C(=O)OC)CC2 (stereo not drawn),7.34% (inactive)
24,COc1ccc(CNc2nccs2)cc1,15.6% (active)
25,O=C(Nc1n[nH]c(C(F)(F)F)n1)c1cccs1,-2.4% (inactive)
26,CCCC[C@H]1COCCS(=O)(=O)N1Cc1cccc(Cl)c1,0.203% (inactive)

row,Compound,max response
1,Cc1csc(NC(=O)CSc2nc(=O)cc(N)n2-c2ccc(F)cc2)n1,16.3% (inactive)
2,CN(CCc1ccccn1)C1CCCN(S(=O)(=O)c2ccccc2Cl)C1 (stereo not drawn),-3.81% (inactive)
3,CC(C)=NN1C(=O)c2ccccc2NC1(C)C,37.9% (active)
4,Brc1c(CSc2nncc3ccccc23)nc2ccccn12,38.5% (active)
5,Cc1ccc(S(=O)(=O)N(CC(=O)NCc2ccco2)c2ccccc2C)cc1,-4.61% (inactive)
6,CCOc1ccc2nc(NCCNS(=O)(=O)c3ccccc3)c(C#N)cc2c1,25.7% (active)
7,Cc1ccc(N(CC(=O)NCC2CCCO2)C(=O)CNS(=O)(=O)c2ccc(Cl)cc2)cc1 (stereo not drawn),-3.88% (inactive)
8,CC(NC(=O)Nc1ccccc1)c1ccccc1 (stereo not drawn),14.1% (inactive)
9,CCn1ccnc1CNC(=O)CC1C(=O)NCCN1Cc1ccc(F)cc1Cl (stereo not drawn),8.96% (inactive)
10,NC(=O)C1CCN(CC(O)CSc2ccc(F)cc2)CC1 (stereo not drawn),-5.01% (inactive)
11,CN(Cc1ccccc1)CC(O)COc1ccc(CNCc2cc3ccccc3s2)cc1 (stereo not drawn),-1.23% (inactive)
12,CC(C)(C)NC(=O)Cn1nnc(-c2ccccc2Cl)n1,53.5% (active)
13,O=C(Nc1cccc(OC(=O)N2CCCCC2)c1)N1CCOCC1,5.17% (inactive)
14,O=C(O)Cc1ccc(NC(=O)Nc2cccc3ccccc23)cc1,0.207% (inactive)
15,COc1ccc2[nH]c(=O)c(CNc3ccc(C)c(C)c3)cc2c1,15% (active)
16,COc1cc(OC)cc(C(=O)NCCCn2ccnc2)c1,-2.01% (inactive)
17,CCCCNC(=O)c1cn(CC)c2cc(N3CCN(C(=O)c4ccco4)CC3)c(F)cc2c1=O,-2.67% (inactive)
18,CC(=O)Oc1ccc(C(=O)Nc2nccs2)cc1,11.1% (inactive)
19,C=CCn1c(SCC(=O)NCC2CCCO2)nc2sc(C)c(C)c2c1=O (stereo not drawn),-2.05% (inactive)
20,COc1ccc(-c2oc3ncn(Cc4ccco4)c(=N)c3c2-c2ccc(OC)cc2)cc1,-1.11% (inactive)
21,N/C(=N\OC(=O)c1ccc([N+](=O)[O-])cc1)c1ccccn1,42.7% (active)
22,CCOc1ccc(N(C)Cc2cc(=O)oc3ccc(OC)cc23)cc1,-1.56% (inactive)
23,CC(C)(C)c1cc(NC(=O)NN2CCOCC2)nn1-c1c(Cl)cc(Cl)cc1Cl,6.4% (inactive)
24,CCOc1ccc(CN2CCN(Cc3c[nH]c4ccccc34)CC2)cc1,-0.16% (inactive)
25,COc1cc(/C=C/C(=O)O)cc(S(=O)(=O)Nc2ccccc2SC)c1OC,-2.09% (inactive)
26,COCCNC(=O)COc1ccccc1C,0.731% (inactive)

row,Compound,max response
1,CCOC(=O)c1cc2sccc2n1Cc1ccc(C#N)cc1,-2.12% (inactive)
2,CC(C)c1ccc(N(C(=O)c2ccco2)C(C(=O)NC2CCCC2)c2cccnc2)cc1 (stereo not drawn),-5.72% (inactive)
3,COC(=O)c1ccc(NC(=O)C23CC4CC(C2)CC(n2cnc(Cl)n2)(C4)C3)cc1,3.9% (inactive)
4,CCCn1nnnc1NCc1ccc(OC)cc1,-1.31% (inactive)
5,CCNC(=O)CC1C(=O)N(c2ccc(OC)cc2)C(=O)N1CCOC (stereo not drawn),-2.06% (inactive)
6,Cc1cc(C)n(-c2cc(Oc3ccccc3)ncn2)n1,21.7% (inactive)
7,Cc1cccc(C)c1Nc1nnc(SCC(=O)Nc2sccc2C#N)s1,-1.09% (inactive)
8,Cc1ccccc1Nc1c([N+](=O)[O-])ccc2nonc12,0.319% (inactive)
9,Cc1cc(C)nc(NC(=O)C(C)N2C(=O)c3ccccc3C2=O)n1 (stereo not drawn),-0.537% (inactive)
10,Cc1nc2sc(C(=O)c3ccccc3)c(N)c2c2c1CCCC2,20.5% (active)
11,Cc1ccc(-c2nn(-c3ccccc3)cc2/C=C/C(=O)Nc2cccc(S(N)(=O)=O)c2)cc1,6.92% (inactive)
12,COc1ccc(Nc2ncc(F)c(N3CCOCC3)n2)cc1,27.6% (active)
13,CC(C)C(=O)Nc1ccc2c(c1)oc1ccccc12,67% (active)
14,Cc1cc(C)cc(NC(=S)NCc2ccc(F)cc2)c1,-3.19% (inactive)
15,CC(=O)NCCC(=O)Nc1nc(C)c(Cc2ccc3c(c2)OCO3)s1,11.6% (inactive)
16,Cc1cccc(C(=O)Nc2nnc(S(=O)(=O)N3CCCCCC3)s2)c1,-1.9% (inactive)
17,CCOc1c(OC)cccc1C(=O)NCC1(c2ccccc2)CCCC1,-2.45% (inactive)
18,CCN(CC(=O)NCc1cccs1)C(=O)c1ccccc1F,-0.418% (inactive)
19,COc1ccc(CC(NC(C)=O)C(=O)NC2CCN(C(=O)C3CC3)CC2)cc1OC (stereo not drawn),-7.16% (inactive)
20,COc1cc(OC)c2ccc(=O)oc2c1C(CCN1CCN(c2ccccc2)CC1)c1ccc2c(c1)OCO2 (stereo not drawn),1.12% (inactive) and 1.78% (inactive)
21,CC(C)Cc1ccc(C(C)C(=N)N)cc1 (stereo not drawn),-2.08% (inactive)
22,Cc1ccc2c(CSc3nncs3)cc(=O)oc2c1,26.8% (active)
23,O=c1c2ccccc2ncn1CCCCOc1ccccc1F,1.24% (inactive)
24,COc1ccc(NS(=O)(=O)c2ccc3oc(SCC(N)=O)nc3c2)cc1,-2.16% (inactive)
25,COC(=O)c1cn(C(=O)c2ccc(Cl)cc2)c2ccccc12,10.5% (inactive)
